Screening results as filed in PubChem BioAssay.
TDP1 cell noCPT – qHTS for Inhibitors of human tyrosyl-DNA phosphodiesterase 1 (TDP1): qHTS in cells in absence of CPT; DT40 Tdp1-/- hTDP1 cells, no CPT, ATP luminescence, 48 h; Potency, µM (top dose mostly 46.2 µM), inactives show at the top dose activity change, negative = growth inhibition, hits mostly inhibitors; 15% of 420,000 active; AID 686978, 2013; note: % is set by controls: 0 for no effect and ±100 for the full control effect; nearly all actives have a fitted effect of over 55% in size
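Growth of hTDP1-complemented DT40 Tdp1-knockout cells is measured by ATP luminescence after at least 48 hr compound exposure at 37 °C, with DMSO substituting for the 20 nM CPT used in the parallel screen.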
TDP1 inh – blocks human tyrosyl-DNA phosphodiesterase 1. Q9NUW8. recombinant TDP1, AlphaScreen DNA substrate cleavage. Potency, µM (titrated, usually from 130 µM), for the others: at the highest dose activity change, negative = inhibition, actives largely listed as inhibitors. 0.28% of 350,000 active. AID 485290; note: % is set by controls: 0 for no effect and ±100 for the full control effect; nearly all actives have a fitted effect of over 40% in size
Target sequence (Q9NUW8 whole entry, looked up): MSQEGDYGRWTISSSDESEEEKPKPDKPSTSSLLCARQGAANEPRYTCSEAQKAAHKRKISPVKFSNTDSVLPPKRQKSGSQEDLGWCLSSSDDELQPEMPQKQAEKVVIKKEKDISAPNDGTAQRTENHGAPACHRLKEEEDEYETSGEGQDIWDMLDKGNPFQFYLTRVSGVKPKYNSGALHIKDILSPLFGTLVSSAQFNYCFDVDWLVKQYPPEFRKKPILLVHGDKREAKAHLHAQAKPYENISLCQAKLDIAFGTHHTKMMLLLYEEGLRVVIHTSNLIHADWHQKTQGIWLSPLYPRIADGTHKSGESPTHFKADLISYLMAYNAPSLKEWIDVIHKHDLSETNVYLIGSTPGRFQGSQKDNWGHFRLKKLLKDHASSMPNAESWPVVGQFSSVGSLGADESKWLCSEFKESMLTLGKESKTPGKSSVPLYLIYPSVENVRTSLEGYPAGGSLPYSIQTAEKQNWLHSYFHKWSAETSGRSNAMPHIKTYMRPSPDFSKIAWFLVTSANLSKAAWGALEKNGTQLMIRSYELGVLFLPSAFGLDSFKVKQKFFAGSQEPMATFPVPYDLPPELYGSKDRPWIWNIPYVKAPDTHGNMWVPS
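Compounds were preincubated with Tdp1 (1 nM final) for 15 min at room temperature before substrate (15 nM final) started a 5 min reaction; beads (10 ug/ml final) were then added for 10 min before AlphaScreen detection.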
ClpP mod – qHTS Assay for Activators of ClpP | ATP-dependent Clp protease proteolytic subunit (Bacillus subtilis (strain 168)), P80244 | purified B. subtilis ClpP, FRET peptide cleavage, 20 min | Potency, µM (highest dose often 57.5 µM), for the others: at the top dose activity change, negative = active | 1.9% of 340,000 active | AID 651965, 2013; active = well fitted falling curve with a large enough effect; inconclusive = small, poorly fitted or top-dose-only effect; inactive = no such curve, though single readings can be large or run the other way; note: the source files actives as falling curves though it sought activators and does not explain the sign; nearly all actives have a fitted effect of over 65% in size
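FRET quenching reversal measured ClpP activation: 10 microg/mL B. subtilis ClpP at pH 8 with the FRET-FV decapeptide, read at 430 nm after 320 nm excitation. The 20-min minus 0-min signal was scaled between DMSO/no-enzyme wells and ADEP (5.8 microM final).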
TDP1 cell CPT – DT40-hTDP1 cell growth loss with CPT. Potency, µM (highest dose often 46.2 µM), inactives show at the top dose activity change, negative = growth inhibition, most hits filed as inhibitors. 12% of 420,000 active. chicken DT40 Tdp1-/-;hTDP1 cells + 20 nM CPT, ATP luminescence, 48 h. AID 686979; note: % is set by controls: 0 for no effect and ±100 for the full control effect; nearly all actives have a fitted effect of over 55% in size
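Cell growth measured by CellTiter-Glo luminescence after a minimum 48 h, 37 C compound exposure with 20 nM CPT in Tdp1-knockout DT40 cells stably expressing hTDP1, seeded 400/well; qHTS titration format.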
* marks the source's active call; other numbers are inactive results; ? = inconclusive; / = no result shown; [ ] = another dose, or the depositor's remark. Most compounds without a hit are left out; they make up all but 17% or so of the library. Unless noted, calls come from the whole dose curve; as a rule, active = well fitted curve in the direction sought with a large enough effect; inconclusive = small, poorly fitted or top-dose-only effect, or another doubt; inactive = no such curve, though single readings can be large; an effect the other way counts as inactive or inconclusive. Potency is the fitted concentration of half-maximal effect.

SMILES	TDP1 cell noCPT	TDP1 inh	ClpP mod	TDP1 cell CPT
CC(C)c1ccc(CNc2nc(NCC3CC3)nc3ccsc23)cc1	10µM*	/	-20%	9.2µM*
COc1cc2c(=O)n(CC3CCCO3)c(=O)n(CC(=O)Nc3ccccc3)c2cc1OC (centres undefined)	-29%	/	4%	-19%
CCn1c(N)[n+](CC(=O)Nc2ccc(SC(F)F)cc2)c2ccccc21	13µM*	6%	/	?
CC(=O)Nc1ccc(C(=O)Nc2cccc(S(=O)(=O)N(C)c3ccccc3)c2)cc1	?	1%	-3%	18µM*
O=C1CCCN1CCC(=O)N1CCCC(Nc2ccc(F)c(F)c2)C1 (centres undefined)	-14%	4%	/	-1%
COc1ccc(NC(=O)Nc2cccc3c2O[C@H](CN(C)C(=O)Nc2ccccc2)[C@@H](C)CN([C@H](C)CO)C3=O)cc1	-11%	2%	-2%	-4%
CC(=O)c1ccc(N2CCN(C(=O)c3ccc4c(c3)OCO4)CC2)cc1	?	0%	-9%	?
COc1ccc2c(c1)cc1c(=O)n(CC(=O)NC3CC3)nc(C)n12	4%	-3%	4%	-2%
O=C(c1cc2ccccn2n1)N1CCCC1	/	3%	/	/
OCC1OC(c2ccccc2)C=CC1Oc1cc(Cl)cc(Cl)c1 (centres undefined)	/	8%[21 µM]	/	/
